HCV inh – inhibitors of hepatitis C virus infection | Huh7.5.1 HCVcc-Cre infection, luciferase reporter, 44 h | Potency, µM (titrated, usually from 41.8 µM), inactives show top-dose activity change, negative = inhibition, usual class: inhibitors | 340,000 tested, 3.4% active | AID 651820; active = well fitted inhibition curve with a large enough effect; inconclusive = small, poorly fitted or top-dose-only effect, or another doubt; inactive = no such curve, though single readings can be large or run the other way; note: potency is the fitted concentration of half-maximal effect; % is set by controls: 0 for no effect and ±100 for the full control effect
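Cells (1,000/well) were plated 4 h before compound, then infected with HCVcc-Cre virus (~0.5 moi). After 44 h further culture, infection was read as luciferase luminescence following a 15 min substrate incubation at room temperature.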
Marburg entry inh – Marburg virus entry inhibition; Marburg virus pseudotyped entry inhibition, cell reporter; Potency, µM (series often up to 37.8 µM), for the others: at the highest dose activity change, negative = inhibition, most hits filed as inhibitors; 300,000 tested, 1.8% active; calls by dose curve; tested in HEK293 cells; note: potency is the fitted concentration of half-maximal effect; % is set by controls: 0 for no effect and ±100 for the full control effect
Cycloheximide cs – affects cycloheximide protein synthesis inhibition readout, counter-screen; cell reporter, cycloheximide protein synthesis inhibition counterscreen; max response, %; 300,000 tested, 12% active; in the data active = max response mostly above about 13%, no sharp cut-off; inactive = mostly below about 14%; note: read at 38.3 µM for the half of the compounds with a filed dose; 0% is about no effect
Shiga inhibitor – blocks Shiga toxin action in Vero cells; 290,000 tested, 9.2% active; Vero cells, Shiga toxin protein synthesis inhibition reporter; inhibition, % at 38.7 µM; AID 2315; in the data active = inhibition mostly above about 28%, no sharp cut-off; inactive = mostly below about 43%; note: 0% is about no effect
LASV entry inh – blocks Lassa virus binding to or entry into cells. Lassa virus pseudotype entry inhibition, cell reporter. Potency, µM (titrated, usually from 37.9 µM), inactives show at the highest dose activity change, negative = inhibition, hits mostly inhibitors. 300,000 tested, 1.2% active. AID 540256; calls by dose curve; tested in HEK293 cells; note: potency is the fitted concentration of half-maximal effect; % is set by controls: 0 for no effect and ±100 for the full control effect; nearly all actives have a fitted effect of over 50% in size
FMDV inh – foot and mouth disease virus antiviral activity | FMDV antiviral cell-based qHTS | AID 1159524 | Potency, µM (titrated, usually from 57.9 µM), without a hit: at the highest dose activity change, negative = inhibition, most hits filed as inhibitors | 410,000 tested, 1.2% active; calls by dose curve; tested in HEK293T cells; note: read-out not given here; potency is the fitted concentration of half-maximal effect; % is set by controls: 0 for no effect and ±100 for the full control effect; nearly all actives have a fitted effect of over 45% in size
Numbers without * were called inactive; ? = inconclusive; . = no result shown; [ ] = remark or other dose. Compounds with a hit are over-represented: about 13% of the library has one in this group of screens.

SMILES | HCV inh | Marburg entry inh | Cycloheximide cs | Shiga inhibitor | LASV entry inh | FMDV inh
CCOc1ccccc1NC(=O)CCNC(=O)c1ccco1 | -0.8% | 3.4%[46.1 µM] | 2.1 | 11.8 | ? | 15.6%
Cc1nnc(NC(=O)CSc2nc3c([nH]c4ccccc43)c(=O)n2-c2ccccc2)s1 | . | . | . | . | -5.0%[46.1 µM] | -14.4%
COc1ccc2[nH]c(=O)cc(C(=O)O)c2c1 | -3.0% | 3.7%[14.2 µM] | -3.0 | -8.3 | 26.5% | -0.5%
c1ccc(-c2nc(C3CCCCC3)no2)cc1 | 1.0% | 6.9% | 28.4* | 45.0* | ? | 62.0%
O=C(Nc1sc2c(c1C(=O)NCCO)CCCC2)c1ccco1 | ? | -1.0% | -7.1 | -3.1 | 8.4% | -8.7%
CN1C(=O)/C(=C/c2cccn2-c2ccc3ccccc3c2)C(=O)NC1=S | 1.1% | ? | 13.9 | -7.1 | ? | 28.2µM*
O=C(Nc1sc2c(c1C(=O)O)CCCCC2)c1ccco1 | 18.5% | ? | 32.6* | 83.1 | ? | -32.7%
COc1ccc(/C=N/NC(=O)c2ccco2)cc1OCc1ccccc1 | -11.4% | ? | 19.2* | 42.5* | 21.2% | ?
O=C1NC(=Nc2ccccc2)S/C1=C\c1cccs1 | -3.4% | . | 44.6* | 89.4* | . | 61.5%
Cc1ccc(O)c(NC(=O)c2cc(-c3cccs3)on2)c1 | -0.1% | 8.91µM* | 21.2* | 79.0* | -27.4% | 34.0%
O=C(N/N=C/c1cc2c(cc1Br)OCO2)c1cccnc1 | -5.2% | . | 14.4 | 30.6 | . | 17.2%
N/C(=N\OC(=O)Cc1ccccc1[N+](=O)[O-])c1ccncc1 | 5.0% | ? | -1.5 | -6.9 | 20.3% | -5.6%
Cc1ccc(C2(C)NC(=O)N(CC(=O)N3c4ccccc4NC(=O)CC3C)C2=O)cc1 (stereo unspecified) | 11.2% | . | . | . | . | -10.6%
CCC(=O)NC(Cc1ccccc1)c1ccc2c(c1)OCCCO2 (stereo unspecified) | 24.8% | 4.0% | 15.8 | 28.0 | 0.8% | 16.8%
Cc1cc(C)cc(C(=O)NC(=S)Nc2ccc3c(c2)OCCO3)c1 | ? | ? | 31.5* | 73.7* | -25.6% | 28.6%
Cc1ccc(OCc2nnc(SCC(=O)C(C)(C)C)n2Cc2ccco2)cc1 | ? | -2.7% | -0.8 | -4.2 | -3.9% | 0.0%
CN1CCN(Cc2cc(COCc3ccccc3)c3cccnc3c2O)CC1 | 3.16µM* | 6.31µM* | 17.0* | 10.6 | ? | -18.8%
COc1ccc(NC(=O)CSc2nc3ccccc3c(=O)n2CCC(=O)NC2CCCCC2)c(OC)c1 | . | . | . | . | 9.3%[46.1 µM] | -1.4%
COc1ccc(C(=O)Oc2ccc(=O)n(-c3ccccc3)n2)cc1 | -3.3% | 8.2% | 2.7 | -9.9 | 23.5% | -8.0%
COc1cc(OC)cc(C(=O)NNc2nc3cc4c(cc3s2)OCO4)c1 | ? | 21.9% | -0.9 | -6.3 | 4.7% | -24.5%
CC(C)(C)c1ccc(-c2nc(C#N)c(NCc3cccnc3)o2)cc1 | -3.1% | 21.2% | 32.4* | 23.0 | 12.8% | 1.7%
O=C(Nc1ccccc1)Nc1cccc2nsnc12 | -26.2% | ? | 34.4* | 85.7 | ? | 29.3%
CC(Sc1nncs1)C(=O)Nc1ccc2c(c1)OCCO2 (stereo unspecified) | -2.6% | ? | . | . | 20.4% | 24.1%
CC(C)NC(=O)c1cc(-c2ccc3c(c2)OCO3)on1 | 23.2% | ? | 26.3* | 104.5* | ? | 31.4%
CN(C)S(=O)(=O)c1cccc(NC(=S)Nc2cccc3cnccc23)c1 | -26.2% | ? | 7.5 | 17.2 | ? | ?
SMILES | HCV inh | Marburg entry inh | Cycloheximide cs | Shiga inhibitor | LASV entry inh | FMDV inh
CNC(=S)N1N=C(c2ccc(Br)cc2)CC1c1ccc(N(C)C)cc1 (stereo unspecified) | -16.8% | ? | -1.6 | 15.0 | -22.1%[46.1 µM] | 1.6%
CCCn1cccc(C(=O)Nc2ccc(OC)cc2)c1=O | -10.8% | ? | 22.2* | 53.4 | ? | 4.9%
Cc1ccc(-c2c3c(=O)n(C)c(=O)n(C)c3cn2-c2cc(C)ccc2O)cc1 | . | -5.6%[46.1 µM] | . | . | ? | -4.3%
CCc1nc(SC)ncc1C(=O)N1CCN(c2cc(Cl)ccc2C)CC1 | . | . | . | . | -0.8%[46.1 µM] | -25.0%
CS/C(N)=N/C(=S)Nc1cccc(Cl)c1 | 1.9% | -13.5%[46.1 µM] | 36.1* | 94.5* | ? | 8.5%
Nc1ccc(C(=O)O)cc1[N+](=O)[O-] | 5.2% | 6.1%[46.1 µM] | -2.0 | -6.1 | -25.7%[46.1 µM] | -21.2%
CC/C(=N/O)C(=O)c1ccc(Br)cc1 | 5.8% | 1.2%[46.1 µM] | 7.9 | 25.1 | 8.91µM* | 5.9%
CCCNC(=O)c1oc2ccc3c(c2c1C)C=CC(C)(C)O3 | ? | ? | 49.3* | 75.6* | -6.7% | 33.0%
O=C(c1ccc2[nH]ccc2c1)N1CCOc2ccc(CN3CCN(c4ccccn4)CC3)cc2C1 | . | . | . | . | . | 25.1µM*
CC(C)(C)c1nc2ccc([N+](=O)[O-])cc2[nH]1 | -26.7% | -7.4%[46.1 µM] | -4.5 | 20.2 | ? | -18.2%
CN(Cc1ccccc1)C(=O)CN1C(=O)c2ccccc2C1=O | 12.9% | ? | -3.4 | . | -6.3% | 11.5%
COC(=O)c1c(NC(=O)c2nc3ccccc3s2)sc2c1CCN(C(C)=O)C2 | -25.9% | . | -5.6 | -5.2 | . | -21.8%
O=C(/C=C\Nc1ccc2c(c1)OCO2)c1ccc(Cl)s1 | 2.4% | ? | 57.1* | 71.2* | ? | ?
O=C(O)CCCNc1cc(N2CCN(C(=O)c3ccco3)CC2)c2noc3c2c1C(=O)c1ccccc1-3 | -5.2% | 3.6%[46.1 µM] | -7.2 | 1.5 | -15.6%[46.1 µM] | 8.1%
CCCc1cc(=O)[nH]c(SCC(=O)Nc2cc3c(cc2C(C)=O)OCO3)n1 | 16.6% | 9.7% | 10.8 | 7.3 | -5.3% | -20.0%
O=C(Nc1ccon1)c1ccc(Cl)s1 | 3.8% | -3.4% | 14.9* | 14.9 | 2.5% | 14.7%
C/C(=N\NC(=O)c1nn(C)cc1Br)c1ccncc1 | 41.0% | 2.1% | 55.4* | 92.3* | 18.2% | 15.5%
COC(=O)c1ccccc1NC(=S)NC(=O)c1ccc(C)cc1 | -4.8% | -19.0% | 6.6 | 24.4 | 14.7% | -4.2%
CCNc1ncc2nc(-c3cccs3)c(=O)n(C)c2n1 | . | . | . | . | . | 31.8%
Cc1nc2nc(CCNS(=O)(=O)c3ccc(Cl)cc3)cn2nc1C | 20.2% | . | 11.3 | -1.8 | . | -0.1%
COc1cccc(-c2cc(C(=O)Nc3cnn(Cc4ccc(F)cc4)c3)no2)c1 | -3.8% | 10.8% | 10.0 | 9.6 | ? | 18.5%
COc1ccc(/C=C2/CC/C(=C\c3ccc(OC)c(OC)c3OC)C2=O)c(OC)c1OC | ? | 0.4% | -2.0 | -4.1 | ? | -14.7%
CC1CC(C)CN(C(=O)COC(=O)c2cc3ccccc3cc2O)C1 (stereo unspecified) | ? | 1.2% | 10.6 | 26.1 | 20.2% | -13.3%
Clc1ccc(CSc2nc3ncccc3[nH]2)cc1 | . | ? | . | . | . | 15.5%
Cn1ccc2cc(OCc3ccccc3)ccc21 | ? | ? | . | . | -3.7% | 37.8%
Cc1ccc(N2C(=O)Nc3cc(Cl)c(Cl)cc3N2O)cc1Cl | -6.9% | 19.1%[46.1 µM] | -3.1 | -15.0 | 12.7% | -5.9%
O=C(Nc1ncc(Cc2ccc(SC(F)F)cc2)s1)c1ccc(OC(F)F)cc1 | ? | 5.62µM* | -0.7 | 12.0 | ? | ?
COc1cccc(NC(=O)c2ccc(NCCCN3CCC(C)CC3)c([N+](=O)[O-])c2)c1 | ? | 3.98µM* | -3.6 | -10.5 | -15.2%[46.1 µM] | -3.5%

Screens as filed in PubChem.
